Experimental data as given in PubChem BioAssay (NCATS).
Results filed as inconclusive are left out. A number with no mark means an inactive call. The source made the active and inactive calls. Calls follow the shape of the dose curve; as a rule, active = well fitted curve in either direction with a large enough effect (not every such curve was filed as active); inconclusive = small, poorly fitted or top-dose-only effect, or another doubt; inactive = flat fitted curve, though single readings scatter. Peptide text beside a SMILES is read from it.

Target: Mitogen-activated protein kinase 10 (Mus musculus) (UniProt Q61831)
Experiment: JNK3 AlphaScreen Assay (AID 530);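 also: kinase came from lysate of stimulated human HepG2 cells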
Conditions: JNK3 lysate, c-Jun phosphorylation; series mostly up to 57.1 µM; activity change, negative = inhibition: at the top concentration
From the text: NIH Chemical Genomics Center [NCGC]
NIH Molecular Libraries Screening Centers Network [MLSCN]
The c-jun N-terminal kinase (JNK) family are serine/threonine protein kinases that phosphorylate c-jun, a component of the transcription factor […] (AP-1). JNK kinases are members of the mitogen-activated protein kinase family including the extracellular regulated kinases and p38 kinases. Three JNK genes (JNK 1, 2, and 3) have been identified in humans so far. JNK1 and JNK2 have a broad distribution and JNK3 is primarily found in neuronal tissues and cardiac myocytes.
JNK3 has been under consideration as a target for the treatment of neurodegenerative disorders. […] JNK pathway is also involved in pathological process in a mouse model of Parkinson's disease (Xia et al., 2001).
Given these potential tissue distributions and links to neuroprotection, JNK3 inhibitors should provide useful investigational tools to study the role of this kinase in several diseases including, arthritis, stroke, myocardial infarction, ischemic injury and Parkinson's disease.
A homogeneous AlphaScreen is developed to measure the activity of JNK3. AlphaScreen is a two bead-based proximity-dependent chemical energy transfer luminescent assay platform. The phosphorylation of a biotinylated c-jun substrate by JNK3 can be detected with an antibody raised against phosphorylated c-jun. This process brings streptavidin donor beads and Protein-A acceptor beads to within a proximity range of <200 nm, and subsequently lead a chemical luminescent reaction upon exciting donor beads with 680 nm laser excitation light. Inhibition of JNK3 activity by small molecules and subsequent decrease in the antibody binding to biotinylated c-jun could attenuate or abolish this chemical luminescent reaction.
Yang DD, Kuan CY, Whitmarsh AJ, Rincon M, Zheng TS, Davis RJ, Rakic P and Flavell RA (1997) Absence of excitotoxicity-induced apoptosis in the hippocampus of mice lacking the Jnk3 gene. Nature 389:865-870. [PMID: 9349820]
Herdegen T, Claret FX, Kallunki T, Martin-Villalba A, Winter C, Hunter T, and Karin M (1998) Lasting N-terminal phosphorylation of c-Jun and activation of c-Jun N-terminal kinases after neuronal injury. J.Neurosci. 18:5124-5135. [PMID: 9651196]
Xia XG, Harding T, Weller M, Bieneman A, Uney JB and Schulz JB (2001) Gene transfer of the JNK interacting protein-1 protects dopaminergic neurons in the MPTP model of Parkinson's disease. Proc.Natl.Acad.Sci.U.S.A. 98:10433-10438.
NCGC Assay Protocol Summary:
GST-cJun (1-79) (Stratagene, La Jolla CA, #205145) was biotnylated by PerkinElmer (PerkinElmer-BioSignalInc. Montreal, Canada) and was detectable by the streptavidin Donor beads. Anti-(phospho)cJun (Ser73) antibody was from UpState (Charlottesvilles, VA, #06-659). JNK3-containing lysates were generated from HepG2 cells and pre-activated by interleukin1-beta and tumor necrosis factor alpha. All reagents were stored at -20 C before using. Phosphorylated biotinylated-GST-cJun was recognized by Anti-(phospho)cJun (Ser73) antibody and this process brings acceptor and donor beads together. Therefore JNK3 phosphorylation of cJun can be measured by Alpha reading by EnVision (PerkinElmer, Boston, MA).
The composition of kinase buffer was (in mM) 20 tris- HCl (pH 7.6) 10 MgCl2, 1 DTT, and 0.1 Na3VO4 and 0.01% Tween-20. Beads were diluted in detection buffer containing (in mM) 20 tris-HCl (pH 7.7), 20 NaCl and 80 EDTA and 0.3% BSA. The assay was performed at room temperature. All compounds were screened as titrations from 0.6 nM to 46 uM final concentration. The assay was performed in 1536-well format (white solid bottom and untreated) as follows:
Sequence,Parameter,Value,Description
1,Reagent,3 uL,Biotin-GST-cJun, Anti-(phospho)cJun and pre-activated JNK3-containing lysates
2,Compound,23 nL,Final concentration was 0.6nM to 46uM
3,Time,15 minutes,Room Temperature
4,Reagent,1 uL,ATP final concentration 10uM
6,Reagent,0.5 uL,2ng/well bead mixture
[…]
% is scaled to controls: 0 for no effect and ±100 for the full control effect.

SMILES | activity change, negative = inhibition | outcome
IC(I)I | 4.49% | 
CCOC(C)=O | 8.18% | 
CC[N+](C)(C)Cc1ccccc1Br |  | inactive
CC(C)(C)C(=O)OCOC(=O)[C@@H]1N2C(=O)[C@@H](N=CN3CCCCCC3)[C@H]2SC1(C)C | 5.29% [at 25.6 µM] | 
CC(O)CO (centres undefined) | 14% | 
CN(C)CCCN1c2ccccc2C(C)(C)c2ccccc21 | -0.792% [at 11.4 µM] | 
CC(C)=O | -17.9% | 
CCOc1ccc2c(c1)C(C)=CC(C)(C)N2 |  | inactive
CCN(CC)Cc1cc(Nc2ccnc3cc(Cl)ccc23)ccc1O | -1.4% [at 25.6 µM] | 
CCCCCCCC/C=C\CCCCCCCC(=O)O | 13.2% | 
O=CCCCC=O | -4.32% | 
CC(=O)N[C@@H](CC(=O)O)C(=O)N[C@@H](CCC(=O)O)C(=O)O (Ac-Asp-Glu-OH) |  | inactive
O=C1CSC2(CCN(CCCN3c4ccccc4Sc4ccc(Cl)cc43)CC2)N1 | -6.21% [at 11.4 µM] | 
CC(C)(C)NC(=O)[C@@H]1C[C@@H]2CCCC[C@@H]2CN1C[C@@H](O)[C@H](Cc1ccccc1)NC(=O)[C@H](CC(N)=O)NC(=O)c1ccc2ccccc2n1 | 9.11% | 
COc1ccc(CCNC[C@H](O)c2ccc(O)cc2)cc1OC | -3.61% | 
O=S(=O)(O)O |  | inactive
CC1(C)S[C@@H]2[C@H](NC(=O)[C@@H](NC(=O)N3CCNC3=O)c3ccccc3)C(=O)N2[C@H]1C(=O)O | 3.13% [at 25.6 µM] | 
Cc1cc(C(=O)NNCc2ccccc2)no1 | 8% [at 25.6 µM] | 
CC1=C2[C@@H]([C@H](C)CC[C@H]2/C=C(\C)C(=O)O)[C@H](O)C1 | 17.1% | 
CCCC(=O)Nc1ncnc2c1ncn2[C@@H]1O[C@@H]2COP(=O)(O)O[C@H]2[C@H]1OC(=O)CCC | -34.5% | 
CCCCCCCC(=O)O |  | inactive
Nc1ccn([C@H]2CS[C@@H](CO)O2)c(=O)n1 | -6.7% | 
Cc1ccccc1 |  | inactive
O=C(O)CC/C=C\CC[C@H]1[C@@H](N2CCCCC2)[C@@H](O)C[C@@H]1OCc1ccc(-c2ccccc2)cc1 | -22.9% | 
COC(=O)C1=C(C)NC(C)=C(C(=O)OCCCN2CCC(c3ccccc3)(c3ccccc3)CC2)[C@H]1c1cccc([N+](=O)[O-])c1 | -44.8% | 
CC1(C)S[C@@H]2[C@H](NC(=O)Cc3ccccc3)C(=O)N2[C@H]1C(=O)O | -2.44% [at 25.6 µM] | 
O=C(O)CCC(=O)C(=O)O |  | inactive
CN=C(NC#N)Nc1ccc(C2=NNC(=O)C[C@@H]2C)cc1 |  | inactive
Nc1c(Br)cc(Br)cc1CNC1CCC(O)CC1 (centres undefined) | -10.7% [at 25.6 µM] | 
